{"source": "PubChem BioAssay (NCI)", "note": "About 83,000 compounds went through this panel and 20% of them were active in at least one assay; those are over-represented in the sample as a whole.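 Cells were grown in 96-well plates and exposed to the test compound at a single concentration for 48 hours; results are reported as percent growth, with values below 10 considered active.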 The source made the active and inactive calls.", "data": [{"tested_on": "OVCAR-8 ovarian", "assay": "NCI-60 one-dose screen, 48 h (100 = growth as untreated, 0 = no growth, -100 = all killed)", "conditions": "10 µM unless noted", "values": [{"smiles": "CN(Cc1cnc2nc(N)nc(N)c2n1)c1ccc(C(=O)NC(CCC(=O)O)C(=O)O)cc1", "note": "(centres undefined)", "growth": "24% (inactive)"}, {"smiles": "CCOc1ccc(-c2nc3ccc(-c4nc5ccc(N6CCN(C)CC6)cc5[nH]4)cc3[nH]2)cc1", "growth": "-38.2% (active)"}, {"smiles": "CNc1ccc(N)cc1", "growth": "113% (inactive)"}, {"smiles": "CC1(C)CC([P+](c2ccccc2)(c2ccccc2)c2ccccc2)=NN1", "growth": "32.3% (inactive)"}, {"smiles": "Oc1c(Br)cc(Cl)cc1C(c1cc(Cl)cc(Br)c1O)C(Cl)(Cl)Cl", "growth": "14.3% (inactive)"}, {"smiles": "Cc1ccc(C(=Nc2ccccc2)N=P(c2ccccc2)(c2ccccc2)c2ccccc2)cc1", "growth": "6.99% (active)"}, {"smiles": "CC1SC(=S)N(c2ccc(Cl)cc2)C1=O", "note": "(centres undefined)", "growth": "101% (inactive)"}, {"smiles": "O=C1NC(=O)/C(=C/C=C/c2ccccc2)S1", "growth": "43.1% (inactive)"}, {"smiles": "CCCCCCCCCCCCCCCC[N+](C)(CCO)Cc1cnc[nH]1", "note": "(centres undefined)", "growth": "-4.26% (active)"}]}]}
